Source: PubChem BioAssay
This is one part of a sample in which hits are shown more often than they occur.
Giardia FBPA inh: Giardia lamblia aldolase inhibition; A8B2U2; purified Giardia FBPA; Potency, µM (top dose mostly 59.6 µM), for the others: at the top dose activity, negative = inhibition, hits mostly inhibitors; 290,000 tested, 0.71% active; AID 2451; also: potency is read from the fitted curve at half-maximal effect; % is scaled to controls: 0 for no effect and ±100 for the full control effect; nearly all actives have a fitted effect of over 55% in size
Target sequence (A8B2U2 whole entry, looked up): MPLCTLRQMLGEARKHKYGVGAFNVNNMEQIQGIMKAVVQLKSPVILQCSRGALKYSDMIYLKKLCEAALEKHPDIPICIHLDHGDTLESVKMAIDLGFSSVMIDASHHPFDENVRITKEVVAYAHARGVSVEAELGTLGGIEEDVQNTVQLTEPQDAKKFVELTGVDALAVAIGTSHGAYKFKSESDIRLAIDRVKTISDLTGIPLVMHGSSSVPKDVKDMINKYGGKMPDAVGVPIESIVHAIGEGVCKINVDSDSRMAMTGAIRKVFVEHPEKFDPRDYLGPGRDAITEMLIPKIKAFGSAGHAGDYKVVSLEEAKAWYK
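40 nM FBPA preincubated 10 min at RT with compound (up to 57.5 uM final), then substrate plus GAPDH/TPI/NAD/arsenate coupling and diaphorase/resazurin added. Fluorescence read after 20 min at RT, 525/598 nm.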
Cycloheximide cs: counter-screen for Shiga toxin inhibitors: cycloheximide protein synthesis inhibition. cell reporter, cycloheximide protein synthesis inhibition counterscreen. max response, %. 300,000 tested, 12% active. AID 2314; in the data active = max response mostly above about 13%, no sharp cut-off; inactive = mostly below about 14%; also: read at 38.3 µM for the half of the compounds with a filed dose; 0% is about no effect
TbPYK inhibitor: inhibitors of Trypanosoma brucei pyruvate kinase. Q57TT1. TbPYK enzyme, Kinase-Glo Plus ATP luminescence, 45 min. Potency, µM (highest dose often 76.8 µM), inactives show top-dose activity, negative = inhibition, most hits filed as inhibitors. 410,000 tested, 0.12% active. AID 624173; also: potency is read from the fitted curve at half-maximal effect; % is scaled to controls: 0 for no effect and ±100 for the full control effect; nearly all actives have a fitted effect of over 50% in size
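Enzyme and substrate buffer are dispensed first and compound is pin-transferred. ADP at 130 uM final then starts the reaction, which runs 45 min at room temperature. Detection reagent is added for 10 min before luminescence is imaged.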
Shiga inhibitor: Shiga toxin inhibition | Vero cells, Shiga toxin protein synthesis inhibition reporter | inhibition, % at 38.7 µM | 290,000 tested, 9.2% active; in the data active = inhibition mostly above about 28%, no sharp cut-off; inactive = mostly below about 43%; also: 0% is about no effect
LmPK inhibitor: LmPK (Leishmania mexicana) enzyme inhibition | purified LmPK, Kinase-Glo ATP luminescence, 1 h | Potency, µM (doses to about 57.5 µM), without a hit: at the top dose activity change, negative = inhibition, actives largely listed as inhibitors | 290,000 tested, 0.37% active | AID 1721; also: potency is read from the fitted curve at half-maximal effect; % is scaled to controls: 0 for no effect and ±100 for the full control effect
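Screened at intermediate enzyme activity to detect both inhibitors and activators: LmPK at 0.1 nM, with a 0.5 nM enzyme column as activation reference. PEP 0.5 mM, ADP 0.1 mM; ATP detected by luminescence after 1 h.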
RE007 growth inh: less growth of the S. pombe RE007 Vpr strain; Potency, µM (highest dose often 92.2 µM), for the others: at the highest dose activity change, negative = less growth, actives largely listed as inhibitors; S. pombe RE007 Vpr strain, BacTiter-Glo ATP luminescence, 24 h; 360,000 tested, 0.21% active; active = well fitted falling curve with a large enough effect; inconclusive = small, poorly fitted or top-dose-only effect; inactive = no such curve, though single readings can be large or run the other way; also: potency is read from the fitted curve at half-maximal effect; % is scaled to controls: 0 for no effect and ±100 for the full control effect; nearly all actives have a fitted effect of over 50% in size
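Fission yeast RE007 carrying one integrated HIV-1 vpr copy, seeded at OD 0.01 in PMG+AL medium with 23 nL pinned compound. Grown 24 h at 30 degrees; viability read by BacTiter-Glo luminescence after 5 min.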
Numbers without * were called inactive; ? = inconclusive; nt = no result shown; + = active, no number; [ ] = remark or other dose. Unless noted, calls follow the shape of the dose curve; as a rule, active = well fitted curve in the direction sought with a large enough effect; inconclusive = small, poorly fitted or top-dose-only effect, or another doubt; inactive = no such curve, though single readings can be large; an effect the other way counts as inactive or inconclusive.

SMILES	Giardia FBPA inh	Cycloheximide cs	TbPYK inhibitor	Shiga inhibitor	LmPK inhibitor	RE007 growth inh
CC(C)Oc1cccc(C(=O)NC(=S)Nc2ccc(N3CCN(C)CC3)cc2)c1	-12%	26*	-1%	40	3%	10%
CCC1CN(C(=O)N2CCC(C(=O)Nc3cc(C)ccc3C)CC2)c2ccccc2O1 (stereo unspecified)	nt	nt	4%	nt	nt	nt
COc1ccc(C)cc1NC(=O)COC(=O)c1ccc2ccccc2n1	nt	nt	4%	nt	nt	3%
CCN(CC)c1c(C)nc2ccc(C(=O)N3CCN(C(=O)c4ccco4)CC3)cn12	nt	nt	-18%	nt	nt	3%[18.4 µM]
COc1cccc(NC(=O)NNS(=O)(=O)c2ccc(OC)cc2OC)c1	4%	-2	-6%	-5	5%	-6%
COc1ccc(OCCN2C(=O)c3cccc(N)c3C2=O)cc1	-7%	32*	2%	74*	0%	12%
Cc1ccc(-n2nnc(-c3cccnc3Cl)n2)cc1	6%	47*	-4%	87*	-5%	-10%
Cc1ccc(NC(=O)N2CCC(C(=O)c3ccc(F)cc3)CC2)cc1	-2%	11	-7%	13	-1%	6%
N=c1oc2ccccc2cc1-c1nc(-c2ccccc2)cs1	3%	42*	-4%	45*	3%	7%
Cc1onc(-c2ccccc2)c1-c1ccc(S(N)(=O)=O)cc1	12%	38*	2%	69*	7%	24%
O=C(CCSCc1ccccc1F)N1CCN(c2ccc(F)cc2)CC1	nt	nt	-5%	nt	nt	nt
NS(=O)(=O)Nc1c(Br)cc(Br)c2cccnc12	nt	-2	nt	-6	nt	nt
CC(C)(C)Nc1ncnc2c1cnn2-c1ccccc1	-13%	57*	-1%	96*	-4%	-4%
CC1(NC(=O)CCc2nc3ccccc3c(=O)[nH]2)CCS(=O)(=O)C1 (stereo unspecified)	11%	0	-1%	-16	-10%	0%
CCOC(=O)c1csc(-c2ccc3c(c2)CCO3)n1	-4%	41*	-6%	59*	-5%	-13%
O=C(N/N=C/c1ccc(F)cc1)c1ccc(Br)cc1	0%	15	-6%	62	-1%	11%
COc1cccc(NC(=O)N2CCc3ccccc3C2)c1	nt	70*	-2%	91*	-13%	-14%
CCSc1ncc(Cl)c(C(=O)Nc2nc3ccc(Cl)cc3s2)n1	nt	nt	-12%	nt	nt	nt
O=C(O)c1ccc(/C=N/n2cc(-c3ccccc3)[nH]c2=S)cc1	?	1	?	-1	14µM*	-5%
Oc1ccc(-c2csc(Nc3ncccn3)n2)cc1	-7%	39*	-7%	122*	-4%	-10%
O=C(CSc1nc2ccccc2[nH]1)Nc1ccc2[nH]c(=O)[nH]c2c1	nt	nt	-9%	nt	nt	8%
N#Cc1cnn2cc(-c3ncc(C(F)(F)F)cc3Cl)cnc12	-1%	29*	-6%	24	-3%	6%
O=C(Nc1ccc([N+](=O)[O-])cn1)C1CC2CCC1C2 (stereo unspecified)	-1%	13	-3%	17*	-3%	6%
CCc1nnc(NC(=O)c2ccc(N3C(=O)CCC3=O)cc2)s1	1%	16*	-1%	35	4%	2%
CCN1C(=O)[C@H]2[C@@H](c3ccc(-c4ccc(C(C)=O)cc4)c(OC)c3)N[C@@](Cc3ccccc3)(C(=O)OC)[C@H]2C1=O	nt	nt	1%	nt	nt	-17%
SMILES	Giardia FBPA inh	Cycloheximide cs	TbPYK inhibitor	Shiga inhibitor	LmPK inhibitor	RE007 growth inh
Cc1[nH]c2ccccc2c1N=Nc1ccccc1C(=O)O	-6%	17*	-3%	48*	-5%	-5%
CS(=O)c1ccccc1-c1nc(-c2cccc(Cl)c2)no1 (stereo unspecified)	0%	53*	-7%	36	2%	-17%
CCOc1ccc(NC(=O)c2c(C)oc3nc(C)nc(N4CCOCC4)c23)cc1	nt	nt	1%	nt	nt	nt
C=CCN(CC=C)CCOc1ccc2ccccc2c1	?	21*	15%	37	1%	-11%
COc1ccccc1CNC(=O)c1ccc2c(c1)N(Cc1cc(C)ccc1C)C(=O)c1ccccc1S2	nt	nt	4%	nt	nt	nt
Cc1sc2ncn(CC(=O)N3CCN(c4ccccc4F)CC3)c(=O)c2c1S(=O)(=O)N1CCC(C)CC1	nt	nt	0%	nt	nt	nt
Clc1ccc(-c2cc3ccccc3[nH]2)cc1	-2%	62*	3%	110*	3%	-21%
Cc1cc(C)c2c(=O)c3c(oc2c1)C(=O)N(Cc1ccc(F)cc1)C3c1cccc(O)c1 (stereo unspecified)	nt	nt	-12%	nt	nt	nt
C=CCc1cc(/C=C2/NC(=O)N(CC)C2=O)cc(OCC)c1OCc1ccc(C(=O)O)cc1	2%	-5	-4%	16	-1%	-21%
COc1cc(CNCCCCO)ccc1OCc1ccccc1F	-1%	18*	3%	57*	1%	4%
CCCN1CCC(=O)N([C@H](CSc2ccccc2)c2ccccc2)CC1	12%	24*	5%	19	7%	-1%
COc1ccc(NC(=O)c2ccc(CNS(=O)(=O)c3ccc4c(c3)C(C)(C)C(=O)N4C)cc2)cc1	nt	nt	-10%	nt	nt	nt
Cc1c(NS(=O)(=O)c2ccc(Br)cc2)c(=O)n(-c2ccccc2)n1C	0%	17*	-2%	18	2%	2%
Cc1ccc(Nc2nc(C3CC3)cs2)cc1	2%	33*	nt	52*	-7%	nt
COc1ccccc1OCC(=O)NCCSCc1cccc(Cl)c1	-3%	-4	3%	-11	2%	14%
O=C(CCc1ccccc1)c1c(O)cc(O)cc1O	-10%	+	-1%	6	-5%	4%
C=CCn1c(=S)[nH]c2ccccc2c1=O	-14%	-1	-10%	-4	-6%	2%
O=C(Cc1ccc2cccnc2c1)c1ccc(O)cc1O	14%	29*	2%	34*	5%	9%
O=C(CN1C(=O)c2cccnc2Oc2ccc(Cl)cc21)Nc1ccccc1F	0%	13*	2%	14	3%	7%
Cc1cccc(OCC(=O)Nc2nnc(S(=O)(=O)N3CCc4ccccc43)s2)c1	nt	-11	-6%	-11	nt	nt
O=c1c(N2CCN(c3cccc(Cl)c3)CC2)csc2ccc(Cl)cc12	nt	nt	3%	nt	nt	nt
CC(C)(C)c1ccc(-c2noc(CCC(=O)NCc3ccco3)n2)cc1	-1%	34*	-2%	73	-6%	-7%
COc1ccc(-c2nnc3cccc(Cl)n23)c(OC)c1	7%	10*	4%	43*	-6%	-16%
CN(CC1COc2ccccc2O1)C(=S)NC1CCCCC1 (stereo unspecified)	-6%	25*	5%	59*	6%	-12%
CCn1c(C)nc2cc(C(=O)N/N=C(\C)c3ccccc3O)ccc21	12%	31*	-2%	85*	9%	1%
CCNC(=O)COc1ccc(Br)cc1Cl	0%	28*	-5%	60*	-1%	-23%
Cc1ccc(/C=N/NC(=O)c2ccoc2C)s1	-1%	70*	-13%	+	14µM*	-18%
